Screens (PubChem BioAssay)
Six1-Eya2 blk: Six1/Eya2 interaction inhibition; activity change, % (test concentration not listed); AlphaScreen GST-Six1/His-Eya2 binding, biochemical; stronger effect = lower value; hit rate 0.56% among 360,000; AID 651725; in the data active = activity change below about -65%; inconclusive = mostly about -30% to -63%
Target sequence (O00167 whole entry, looked up): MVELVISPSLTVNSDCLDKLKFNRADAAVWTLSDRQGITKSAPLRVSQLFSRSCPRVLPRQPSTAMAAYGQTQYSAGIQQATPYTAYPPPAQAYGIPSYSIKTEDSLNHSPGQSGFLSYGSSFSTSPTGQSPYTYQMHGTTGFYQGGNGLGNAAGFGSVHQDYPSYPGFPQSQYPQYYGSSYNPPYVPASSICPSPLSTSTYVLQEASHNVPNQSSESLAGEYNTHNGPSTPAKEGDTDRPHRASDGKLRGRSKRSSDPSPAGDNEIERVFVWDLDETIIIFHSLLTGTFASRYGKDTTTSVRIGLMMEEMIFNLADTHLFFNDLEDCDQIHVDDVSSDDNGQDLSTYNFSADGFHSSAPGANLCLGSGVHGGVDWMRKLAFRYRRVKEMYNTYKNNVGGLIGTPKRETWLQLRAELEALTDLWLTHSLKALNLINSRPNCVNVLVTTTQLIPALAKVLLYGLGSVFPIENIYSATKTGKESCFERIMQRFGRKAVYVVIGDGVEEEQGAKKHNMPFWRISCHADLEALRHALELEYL
Target sequence (Q15475 whole entry, looked up): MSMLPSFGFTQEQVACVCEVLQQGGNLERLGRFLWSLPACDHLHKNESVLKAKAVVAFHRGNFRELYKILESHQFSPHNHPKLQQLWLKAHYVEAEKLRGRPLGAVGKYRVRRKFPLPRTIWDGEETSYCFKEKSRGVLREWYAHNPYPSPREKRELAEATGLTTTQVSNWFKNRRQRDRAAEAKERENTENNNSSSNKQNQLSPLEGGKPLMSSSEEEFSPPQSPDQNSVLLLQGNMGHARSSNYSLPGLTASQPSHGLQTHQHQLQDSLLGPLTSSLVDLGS
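Compounds are tested against tagged Six1 and Eya2 proteins bridged by glutathione donor and nickel acceptor beads; after a one-hour incubation at 37 °C without light, AlphaScreen emission is recorded.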
JMJD2A Tudor: blocks the human JMJD2A Tudor domain; O75164; Potency, µM (top dose mostly 114 µM), usual class: inhibitors; AlphaScreen JMJD2A-Tudor / H3K4me3 peptide binding; hit rate 4.4% among 390,000; note: nearly all actives have a fitted effect of over 50% in size
BAZ2B block: blocks human BAZ2B; AlphaScreen BAZ2B-H3K14Ac peptide displacement; Potency, µM (doses to about 114 µM), usual class: inhibitors; hit rate 4.4% among 360,000; AID 504333; note: nearly all actives have a fitted effect of over 60% in size
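Inhibition is scored as reduced AlphaScreen emission. The BAZ2B/b-H3(5-23)K14Ac complex (50 nM each) in PBS pH 7.4, 0.01% Tween-20 meets compound (up to 110 uM) for 30 min at RT before bead addition.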
CtBP-E1A inh: CtBP/E1A binding inhibition | hit rate 0.49% among 340,000 | activity change, % (test concentration not listed) | AlphaScreen GST-E1A/His-CtBP binding, 1536-well; stronger effect = lower value | AID 651724; in the data active = activity change below about -65%; inconclusive = mostly about -30% to -63%
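Homogeneous bead-based format: GST-tagged E1A captured on glutathione donor beads, His-tagged CtBP on nickel acceptor beads; compounds precede bead addition by 2 h at 37 °C.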
HP1b binding inh: inhibitors of HP1-beta chromodomain binding to methylated histone tails; AlphaScreen HP1-beta / biotin-H3K9me3 peptide binding; AID 540317; hit rate 0.56% among 390,000; Potency, µM (doses to about 114 µM), hits mostly inhibitors; P83916; note: nearly all actives have a fitted effect of over 70% in size
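HP1-beta protein (50 nM final) preincubated 30 min at room temperature with biotinylated H3(1-18)K9me3 peptide (50 nM) in PBS pH 7.4, 0.01% Tween-20, then compound added for 30 min. AlphaScreen streptavidin donor/nickel chelate acceptor beads (10 ug/mL final), 30 min dark, luminescence read.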
TDP1 inh: inhibitors of human tyrosyl-DNA phosphodiesterase TDP1; Q9NUW8; recombinant TDP1, AlphaScreen DNA substrate cleavage; Potency, µM (titrated, usually from 130 µM), usual class: inhibitors; hit rate 0.28% among 350,000; AID 485290; note: nearly all actives have a fitted effect of over 40% in size
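Signal: AlphaScreen proximity between streptavidin donor and anti-FITC acceptor beads on intact substrate. Reaction: Tdp1 1 nM, substrate 15 nM final, 5 min RT after 15 min compound preincubation.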
A number is an active result; . = inactive; ? = inconclusive; / = no result shown; [ ] = another dose, or the depositor's remark. Compounds with a hit are over-represented: about 5.3% of the library has one in this group of screens. Unless noted, calls come from the whole dose curve; as a rule, active = well fitted inhibition curve with a large enough effect; inconclusive = small, poorly fitted or top-dose-only effect; inactive = no such curve, though single readings can be large or run the other way.

SMILES	Six1-Eya2 blk	JMJD2A Tudor	BAZ2B block	CtBP-E1A inh	HP1b binding inh	TDP1 inh
CN1C(=O)/C(=C2/C=Cc3ccccc3N2CCCS(=O)(=O)O)SC1=S	.	?	45µM	.	?	.
O=C(C(Cl)Cl)N1CCN(Cc2ccccc2)CC1	.	.	.	.	.	.
O=c1nc(N2CCCCC2)nc(Nc2ccccc2)[nH]1	.	.	.	.	.	.
C=CCc1cccc2cc(C(=O)Nc3ccc(S(=O)(=O)Nc4nnc(CC)s4)cc3)c(=O)oc12	.	28.2µM	22.4µM	.	28.2µM	50.1µM
Cc1ccc(CC(CC(=O)O)C(=O)Nc2ccc(Cl)cc2)cc1 (stereo not drawn)	.	.	.	/	.	.
CCCN1C(=O)/C(=C2/C=Cc3ccccc3N2CC)SC1=S	-76	5.6µM	2.8µM	-76	3.2µM	.
c1ccc(-c2nc3c4ccccc4ccn3c2CN2CCCCC2)cc1	.	.	.	.	.	/
Cc1cc(C=O)c(C)n1-c1cc(C(=O)O)cc(C(=O)O)c1	?	?	18µM	.	25µM	.
CCc1ccc(Nc2n[n+](-c3ccccc3)c(-c3c(Cl)cccc3Cl)s2)cc1	?	16µM	8.9µM	?	.	/
Cn1nc(C(=O)N2CCN(c3ccccc3F)CC2)c2c1-c1ccccc1SC2	/	20µM	13µM	/	.	.
O=C(c1cccc(F)c1)N1CCN=C1SCc1cccnc1	.	.	.	.	.	.
Cc1cccc2nc(-c3ccco3)c(Nc3ccc4c(c3)OCCO4)n12	.	56.2µM	35.5µM	/	?	.
Cn1c(NCCCCO)nc2c1c(=O)n(Cc1ccc(Cl)cc1)c(=O)n2C	/	.	.	/	.	.
COc1ccc(N2CC(NC(=O)c3ccco3)CC2=O)cc1OC (stereo not drawn)	/	.	.	/	.	.
COc1cc(Cl)c(NC(=O)c2cc3ccccn3n2)c(OC)c1	/	.	.	/	.	.
O=c1c2sc3ccccc3c2n(Cc2ccccc2F)c(=O)n1Cc1ccccc1	/	.	.	/	.	.
Cc1nc2ccccc2c(=O)n1/N=C/c1ccc(O)cc1	.	.	.	.	.	.
Cn1c(SCC(=O)Nc2ccccc2)nnc1-c1ccccc1	/	.	.	/	.	.
CCOCCCNC(=O)Cn1nc(CC)n2c(cc3c(OC)cccc32)c1=O	/	.	.	/	.	.
COc1cc2c(cc1[N+](=O)[O-])-c1ccc([N+](=O)[O-])cc1C2=NNC(N)=S	-73	/	/	?	/	/
COc1cc(OC)cc(C(=O)NC(=S)Nc2ccc(Cl)c(C(=O)O)c2)c1	.	89µM	?	.	.	.
CC1(C)Cc2ccccc2C(/C(=N\Nc2cccc(Cl)c2)C(N)=O)=N1	?	35.5µM	25.1µM	?	?	.
O=C(Nc1nccs1)c1ccc(-c2cccc([N+](=O)[O-])c2)o1	.	56µM	.	.	?	.
COc1ccc(N=Nc2ccc(N)nc2N)cc1	?	39.8µM	39.8µM	?	?	.
COc1ccc(Nc2nc(C)nc3c2nnn3Cc2ccccc2)cc1OC	.	.	.	.	.	.
SMILES	Six1-Eya2 blk	JMJD2A Tudor	BAZ2B block	CtBP-E1A inh	HP1b binding inh	TDP1 inh
CC(C)Oc1ccc(CNC(=O)C2COc3ccccc3C2)cc1 (stereo not drawn)	/	.	.	/	.	.
Cc1cc(C)cc(OCCCn2ccnc2)c1	.	.	?	.	.	.
Cc1cc(S(=O)(=O)N(Cc2ccccc2)Cc2ccc(N(C)C)cc2)ccc1-n1cnnn1	?	39.8µM	.	?	.	.
Cc1ccc(NC(=O)CN2C(=O)S/C(=C\c3ccc(C(=O)O)cc3)C2=O)cc1	.	?	56.2µM	/	.	/
CC(=O)N1CCc2c(sc3c2c(=O)n(-c2ccccc2)c(=O)n3CC(=O)Nc2ccccc2)C1	/	79.4µM	.	/	.	.
N#CC1(NC(=O)COc2ccccc2[N+](=O)[O-])CCCCC1	.	20µM	.	.	?	/
c1ccc(Nc2nc(N3CCOCC3)nc(N3CCOCC3)n2)cc1	.	.	.	.	.	.
CC1CCN(CCCNC(=O)c2cc3sccc3n2C)CC1	.	.	.	.	.	.
CCN(CC)c1ccc(NC(=O)COC(=O)COc2ccccc2[N+](=O)[O-])cc1	.	32µM	45µM	.	.	.
O=C(CCCN1C(=O)/C(=C/c2cccs2)SC1=S)Nc1ccccn1	.	?	?	.	?	.
COc1ccc(-c2csc(NC(=O)c3ccccc3Br)c2C(=O)O)cc1	?	.	.	.	.	/
O=C(CSc1nc2sc3c(c2c(=O)n1-c1ccccc1)CCCC3)N/N=C/c1ccc(C(=O)O)cc1	.	79.4µM	.	.	79.4µM	/
CCC1CCCCN1C(=O)CSc1n[nH]c(-c2ccccc2Cl)n1 (stereo not drawn)	/	.	.	/	.	.
CC(C)CC(=O)NC1(C(F)(F)F)C(=O)Nc2c1c(=O)[nH]c(=O)n2Cc1ccco1 (stereo not drawn)	.	?	?	.	.	.
Cc1ccc(NC(=O)c2ncn(CCCN3CCN(Cc4cccc5ccccc45)CC3)n2)cc1C	.	50µM	/	?	?	/
O=C(c1cccnc1)N1CCN(Cc2cccc(F)c2)CC1	.	1.6µM	32µM	.	45µM	.
Cc1cc(OI)c(C(C)C)cc1-c1cc(C(C)C)c(OI)cc1C	/	/	/	/	/	.
COc1ccc(-n2c(N)c(C(=O)NCc3ccco3)sc2=S)cc1	.	.	.	.	.	.
CCOC(=O)c1ccc(CN(Cc2ccc(F)cc2)S(=O)(=O)c2ccc(F)c(C(=O)Nc3c(C)cccc3C)c2)cc1	/	.	.	/	.	.
CC(=O)Nc1c2c(nn1-c1ccccc1)CSC2	.	.	.	/	.	.
NS(=O)(=O)c1ccc(-c2c(-c3ccccc3)sc3ccccc23)cc1	.	79.4µM	56.2µM	.	.	.
Cc1cccc(-c2nc3c4ccccc4nc(N4CCN(c5ccccc5F)CC4)n3n2)c1	/	.	.	/	.	.
CCOc1ccc2oc(C(=O)NCC(c3ccco3)N(C)C)c(C)c2c1 (stereo not drawn)	.	.	.	.	.	.
COc1cc(NC(=O)c2cc3c(=O)n(Cc4ccco4)ccc3nc2C)cc(OC)c1OC	/	.	.	/	.	.
Cn1nc(CC#N)c2c(=N)n(N)cnc21	.	32µM	/	.	.	/
Cc1cc2c(ncn2Cc2ccccc2)c(N)c1C	.	?	71µM	.	.	.
O=C(Nc1scc(-c2ccccc2)c1C(=O)O)c1ccccc1F	?	.	.	?	.	/
